Source: ChEMBL document CHEMBL3988442, “University of Dundee, Small-Polar-MMV Screening Library” (2021)
Out of some 38,000 compounds screened, about 1,200 (3.2%) showed an effect of 50% or more. The median lay at about -58%. The full list was thinned out, with strong results kept by preference.

These compounds were tested on Plasmodium falciparum (assay: Calibr Malaria Delayed Death Assay SOP). Settings: concentration 4.99e-06 (unit not given; other assays of the set use mol/L).
Type: functional, organism-based
Design: scale not given: in the data most compounds retested in dose-response had high values

Row | SMILES | Percent Effect [%]
1 | c1ccc(CNc2ncc(CN3CCCN4CCC[C@H]4C3)cn2)cc1 | -75.33
2 | COc1cccc(CN2CC(=O)N(c3ccccc3C)CC2C)c1OC (configuration not stated) | 52.42
3 | CCCS(=O)(=O)NCCc1ncc(CC)s1 | -128.9
4 | CCOC(=O)N[C@H]1C[C@@H](C(=O)NCCc2cccc(Cl)c2)N(C)C1 | -112.6
5 | COc1cccc(-c2n[nH]cc2CNC2CCC(O)CC2)c1.Cl (configuration not stated) | -76.02
6 | CN(C)CCC(Nc1nc(N)nc2c1CCNCC2)c1ccccc1 (configuration not stated) | -67.64
7 | COc1cccc(CNC(C)c2ccc(-n3ccnc3)cc2)c1OC.Cl (configuration not stated) | 16.61
8 | OC1CCN(Cc2ccc(CNc3ccc(Cl)cn3)cc2)CC1 | -61.51
9 | Fc1cccc(-n2ccc(CN3CCCCC3Cn3cncn3)n2)c1 (configuration not stated) | -49.02
10 | OCCCN1CCc2[nH]nc(C(c3ccccc3)c3ccccc3)c2C1 | 71.73
11 | Clc1cccc2c3c([nH]c12)CCN(Cc1cc2n(n1)CCNC2)C3 | 78.46
12 | Cc1n[nH]cc1CNCC(O)c1ccc(F)c(F)c1.Cl (configuration not stated) | -33.27
13 | O=C(CCN1CCCC1c1cccc2c1OCCO2)N1CCOCC1 (configuration not stated) | -28.31
14 | CC(C)N(C)Cc1cn2c(n1)CN(C(=O)c1ccc[nH]1)CC2 | -50.23
15 | Cn1cc(CN2CCCC(CCc3ccc(F)cc3F)C2)cn1 (configuration not stated) | 88.72
16 | CCOc1ccc2ccccc2c1CNCC1CCNCC1.Cl.Cl | 91.29
17 | CC(C)Cc1nc(NC(=O)c2cccnc2)n[nH]1 | -46.29
18 | COCCN1CCC(CNCc2c[nH]nc2C(C)(C)C)CC1 | -136.4
19 | CCC(CO)N(Cc1cccs1)C(=O)CNS(=O)(=O)c1cccs1 (configuration not stated) | -105.8
20 | Cc1cccc(NC(=O)c2ccc(-n3cncn3)nn2)n1 | -82.38
21 | CCNC(=O)C1CCCN(C(=O)Nc2ccc3c(c2)CCCN3C)C1 (configuration not stated) | 9.496
22 | Cc1cc2nc(SCC(=O)N3CCOCC3)n(CC(C)C)c(=O)c2[nH]1 | -82.87
23 | O=C(c1cc(F)cc2[nH]cnc12)N1CCCCC1Cn1cccn1 (configuration not stated) | -30.08
24 | CCN1CCN(C[C@H]2CC[C@@H](Cc3ccc4c(c3)OCO4)O2)CC1 | -22.56
25 | CNC(=O)C1(CCCc2ccncc2)CCN1.O=C(O)C(F)(F)F (configuration not stated) | -123.5
26 | CCN(Cc1nc(COC)no1)C(=O)CCn1c(C)cc2ccccc21 | 5.524

Row | SMILES | Percent Effect [%]
27 | CC1CN(CC(=O)NCc2ccc(F)cc2)CCN1c1nccs1 (configuration not stated) | -59.43
28 | CS(=O)(=O)N1CCC2(CCN(Cc3nccs3)CC2)CC1.O=C(O)C(F)(F)F | -92.74
29 | CCc1ccc2nc(NCC(O)CO)cc(C)c2c1 (configuration not stated) | -100
30 | Cc1ccc(CN2CCC3(CCN(Cc4ccncc4)CC3)CC2)cc1 | 77.61
31 | COCCN(Cc1cccs1)c1nc(CCN)nc2ccccc12 | 61.62
32 | CC(C)C(=O)NC1CCN(c2cccc(OC(F)(F)F)c2)C1=O (configuration not stated) | -46.04
33 | CO[C@@H]1CCN(Cc2c(C)noc2C)[C@@H]2CN(Cc3ccco3)C[C@@H]21.O=C(O)C(F)(F)F.O=C(O)C(F)(F)F | 39.75
34 | C=C(C)COc1ccccc1CNCCc1c[nH]cn1 | 4.371
35 | Clc1cccc(N2CCC(NCc3cc[nH]n3)C2)c1 (configuration not stated) | -43.41
36 | O=C(Cn1ccc2sccc2c1=O)NC1CCCCC1 | -23.53
37 | O=C(O)C(F)(F)F.O=C(O)C(F)(F)F.c1cncc(N2CCCC3(CCN(CCN4CCCC4)CC3)C2)c1 | 91.95
38 | Cc1ccc(F)cc1CC(=O)N1CC[C@@]2(O)CCNC[C@H]2C1 | -30.21
39 | CN(C)CC(=O)N1CCc2sc(C(=O)NCC3CC3)cc21.O=C(O)C(F)(F)F | -49.99
40 | COc1ccc(-c2cc(C3CCN(C(C)=O)CC3)ccn2)cc1 | -100.7
41 | COc1ccccc1S(=O)(=O)Nc1cnc(O)cc1C | -22.04
42 | COc1ccc(C(N)=O)cc1NCc1nc(-c2cccs2)oc1C | -37.05
43 | COc1ccc(C2CCCCCN2S(N)(=O)=O)cc1 (configuration not stated) | -81.61
44 | CNC(=O)c1cc2c(nc1N(C)C)CCN(c1ncccn1)CC2.O=C(O)C(F)(F)F | -20.28
45 | CCC(NCc1ccccn1)c1ccccc1OCC(=O)NC (configuration not stated) | -34.3
46 | CS(=O)(=O)NCc1nnc2n1CCN(Cc1nccs1)C2 | -79.56
47 | Cc1noc([C@H]2CC[C@@H]3[C@@H](CCN3c3ncccn3)O2)n1 | -94.2
48 | CC(C)C(CNCc1cccc2c1OCO2)N1CCOCC1 (configuration not stated) | 75.82
49 | Cc1ccc2nc(CN3CCCCC3CCn3cccn3)cn2c1 (configuration not stated) | -67.34
50 | Cn1cc(CN2CCC3(CC2)CN(c2cccnc2)C(=O)CO3)cn1 | -97.96
51 | CCN1CCN(S(=O)(=O)c2cc(C)c(Cl)cc2C)CC1 | 16.43
52 | COCCN1CCc2ncnc(OC(C)C)c2CC1.O=C(O)C(F)(F)F | -76.73

Row | SMILES | Percent Effect [%]
53 | N#Cc1cc(C#N)c(SCC(=O)NCc2ccc(F)cc2)nc1N | -76.83
54 | COc1cccc(CCC(=O)Nc2cnc3c(c2)c(C)nn3C)c1OC | -140.4
55 | Nc1cc(N2CCCC(COc3ccc(F)cc3)C2)ncn1 (configuration not stated) | -4.598
56 | NCC(c1ccccc1)N1CCc2sccc2C1 (configuration not stated) | 56.94
57 | COCCSCC(=O)NCc1ccc(N(C)C)cc1 | -84.72
58 | CN1CCN(c2ccccc2NC(=O)NCC[S+](C)[O-])CC1 (configuration not stated) | -127.8
59 | CC(C)(C(=O)NCC(N)=O)c1ccccc1F | -66.81
60 | CN1C(=O)CC[C@]12CC[C@@H](NC(=O)NCc1cccnc1)CC2.O=C(O)C(F)(F)F | -78.37
61 | Cn1ccnc1CN1CCC(c2ccnc(-c3cccc(O)c3)c2)C1 (configuration not stated) | 27.57
62 | Clc1cc(Cl)cc(CN2CCC(NCc3ncc[nH]3)CC2)c1 | 83.8
63 | COc1ccc(NC(=O)c2cnc(N3CCN(C)CC3)nc2C)cc1 | -110.8
64 | Cc1ccc(CNC(=O)C2=NOC3(CCCNC3)C2)cc1 (configuration not stated) | -11.58
65 | COc1ccc(C(C)NCc2cscn2)cc1Cn1cccn1 (configuration not stated) | 71.39
66 | COCC(=O)N1CCCN(Cc2cc(C(C)C)no2)CC1 | -33.31
67 | O[C@@H]1CN(Cc2cc(Cl)cc3cccnc23)C[C@@H]1O | -71.8
68 | CC(NCc1ccc(C(N)=O)cc1)c1ccc(Cl)c(Cl)c1.Cl (configuration not stated) | 4.882
69 | CNS(=O)(=O)c1cccc(CNC(=O)CCc2ccsc2)c1 | -45.32
70 | CC(C)(C)c1nc(CN(Cc2ccccc2Cl)C2CCCC2)no1 | -109.5
71 | OCC1(Cc2cccc(Cl)c2)CCCN(c2ncccn2)C1 (configuration not stated) | -87.85
72 | COc1ccc(NC(=O)c2cc3c([nH]c2=O)CCCC3=O)c(OC)c1 | -49.85
73 | O=C(NCC1CCN(CCc2ccccc2)C1)c1cc(Cl)c[nH]1 (configuration not stated) | 64.57
74 | Cc1ccc([C@]2(O)CC[C@H]3CN(Cc4cccc(F)c4F)C[C@H]32)nc1.O=C(O)CC(O)(CC(=O)O)C(=O)O | 43.22
75 | COc1ccccc1COCC(O)CN(C)Cc1cccc(Cl)c1 (configuration not stated) | -103.6
76 | Cc1cc(N2CCC(NC(C)Cc3ccsc3)CC2)nc(C)n1 (configuration not stated) | 85.1
77 | CN(C)c1cc(CNCc2ccc(N3CCOCC3)cc2)ccn1 | -42.2
78 | COc1ccc(CN2C[C@@H](CN(C)CCO)[C@@H](CO)C2)cc1Cl | -13.19

Row | SMILES | Percent Effect [%]
79 | O=C(c1ncccn1)N1C[C@@H]2COC[C@]2(COc2cccnc2)C1 | -80.86
80 | CCOc1cc(C(=O)N2CCCC(c3noc(CC)n3)C2)ccn1 (configuration not stated) | -108.4
81 | CCn1ccc(-c2cc(C(=O)O)n3ncc(Cl)c3n2)n1 | -63.4
82 | CCNc1ccnc(CN2CCCC2C(=O)Nc2nccs2)c1 (configuration not stated) | 94.9
83 | Cc1cnc(C(=O)N2CC[C@@H]3CN(c4ncccn4)CCO[C@@H]3C2)cn1 | -80.08
84 | Cc1ccc(N2CCCC(c3[nH]ncc3-c3ccccc3)C2)nn1 (configuration not stated) | 25.38
85 | O=C(Nc1cccnc1N1CCSCC1)c1ccc2c(c1)CCC2 | -3.12
86 | COc1c(C)cnc(CN(C)C(=O)c2ccccc2O)c1C | -65.02
87 | COc1cccc(OCC2CCCN(Cc3ccncc3)C2)c1 (configuration not stated) | -55.12
88 | CCS(=O)(=O)N1CCCn2c(nc(CN3CCCC3)cc2=O)C1 | -41.77
89 | COCC(=O)N1Cc2ccnn2CC(COCCN(C)C)C1.O=C(O)C(F)(F)F.O=C(O)C(F)(F)F (configuration not stated) | -13.35
90 | N#CC1(C(=O)N2CCOC(c3ccc(F)cc3)C2)CCCC1 (configuration not stated) | -26.56
91 | CC(C)NC1CC2(CCNCC2)c2cc(F)ccc21.Cl.Cl (configuration not stated) | 6.754
92 | COc1cccc(CNCc2ccccc2Cl)c1O | 76.29
93 | CSc1nc2ccsc2c(=O)n1CC(=O)N1CCCCC1C (configuration not stated) | -137.7
94 | Cl.Cl.O[C@@H]1C[C@@](CNCc2ccc(Cl)cc2)(COc2cccnc2)C[C@@H]1O | 70.01
95 | Cc1nc(C)c(C)c(N2CCC3(CCN(C)C3)C2)n1 (configuration not stated) | 18.67
96 | Cc1cccc(CNC2CCCc3c2cnn3Cc2ccccc2)c1.Cl (configuration not stated) | 64.5
97 | Cc1nc2c(c(N3CCC(CN4CCCC4=O)CC3)n1)CCNCC2 | -95.59
98 | COc1cc(-c2cc(NC3CCCC3)nc3[nH]ccc23)nc(N)n1 | 62.87
99 | Cn1cc(CN2CCC3(CCN(c4cnn(C)c4)C3=O)C2)cn1.O=C(O)C(F)(F)F (configuration not stated) | -38.46
100 | C[C@@H]1CN(c2nc3c(cc2C(N)=O)CCC3)C[C@@]1(O)C1CCC1 | -102.5
101 | Cc1ccc(C(=O)N2CC[C@@]3(O)CCCC[C@H]3C2)cc1 | -98.64
102 | Cc1sc2nc(C(F)(F)F)nc(N3CCN(S(C)(=O)=O)CC3)c2c1C | -77.64
